Rows were chosen to be rich in hits. Some 1.5% of all compounds tested hit in one or more screens of this group.
MRP1 act: activators of MRP-1. H69AR cells + doxorubicin, viability rescue, CellTiter-Glo. AID 799. hit rate 0.61% among 140,000. viability increase, % at 10 µM;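 active = viability gain under doxorubicin at or above a set limit, the compound median plus 3 SD, cut at about 4.7% in these data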;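 also: MRP-1 overexpressing cells given doxorubicin 25 µM after compound pretreatment; 18-22 h compound pretreatment then 72 h with doxorubicin before readout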
hDAT+cocaine: changed human dopamine transporter uptake under cocaine IC80; hit rate 1.3% among 110,000; B-score at 10 µM; LLC-PK1 hDAT cells, [14C]-dopamine uptake with cocaine IC80; actives deviate in either direction;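 active = Z score or B-score, a plate-position-corrected score, falls beyond the plate's 99.7% confidence bounds, in either direction; inactive = both scores lie inside the 99.7% bounds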
Target sequence (Q01959 whole entry, looked up): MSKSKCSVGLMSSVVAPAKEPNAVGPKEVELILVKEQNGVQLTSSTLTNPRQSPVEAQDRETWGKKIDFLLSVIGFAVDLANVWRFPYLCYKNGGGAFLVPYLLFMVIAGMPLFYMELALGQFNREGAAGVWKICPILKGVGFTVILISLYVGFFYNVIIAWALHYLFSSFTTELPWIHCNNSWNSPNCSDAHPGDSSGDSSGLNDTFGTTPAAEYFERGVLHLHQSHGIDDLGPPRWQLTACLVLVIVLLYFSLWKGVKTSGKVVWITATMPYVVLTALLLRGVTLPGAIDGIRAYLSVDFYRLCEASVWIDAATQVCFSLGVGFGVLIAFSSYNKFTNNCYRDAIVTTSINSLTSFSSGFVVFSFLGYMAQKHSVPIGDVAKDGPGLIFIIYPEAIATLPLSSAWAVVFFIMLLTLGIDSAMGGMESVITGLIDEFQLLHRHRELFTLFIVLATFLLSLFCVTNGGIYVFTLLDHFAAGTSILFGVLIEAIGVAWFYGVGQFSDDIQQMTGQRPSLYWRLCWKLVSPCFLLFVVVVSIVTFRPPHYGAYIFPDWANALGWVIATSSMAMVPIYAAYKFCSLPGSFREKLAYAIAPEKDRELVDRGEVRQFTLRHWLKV
MRP resist rev: reverses drug resistance mediated by MRP; differential viability (reversal), % at 10 µM; H69AR cells + 2 uM doxorubicin, CellTiter-Glo, 72 h; hit rate 0.04% among 85,000;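 active = viability drop by adding the cancer drug above about 55%, with treated viability meeting a 40% cutoff, limit read from the data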;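 also: larger differential means the compound sensitizes cells more to doxorubicin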
Of the large screens only hits and unclear results are named; the others gave an inactive call; ! = a repeat was not active.

CCCCSc1ccc2nc(-c3ccc(C#N)cc3)cn2c1	hDAT+cocaine 2.45 (no result: MRP resist rev)
CCn1c(SCC(=O)c2ccc(O)c(O)c2)nnc1-c1ccc(C)cc1	none (no result: MRP resist rev)
COc1ccccc1CNC(=O)C1CC(c2ccccc2F)=NO1 (centres undefined)	none (no result: MRP1 act, MRP resist rev)
CNc1sc(C(=O)c2ccccc2F)c(N)c1-c1nc2ccccc2s1	MRP1 act 6.8
O=c1c2cnn(-c3ccccc3)c2ncn1Cc1ccccn1	none
O=C1c2ccccc2C(=O)N1CC(O)CNc1ccc(Br)cc1 (centres undefined)	none (no result: hDAT+cocaine, MRP resist rev)
O=C(Cc1cccs1)N1CCC(c2nc3c(nnn3Cc3ccccc3)c(=O)[nH]2)CC1	none (no result: MRP resist rev)
CCOC(=O)C1=C(C)Nc2sc(C(=O)c3ccc(C)cc3)c(N)c2C1c1ccc(C(=O)OC)cc1 (centres undefined)	MRP1 act 6.5 (no result: hDAT+cocaine, MRP resist rev)
CCCCN(CCCNC(=O)c1ccc2nc(N3CCOCC3)sc2c1)Cc1ccccc1	hDAT+cocaine 2.62
Cn1ccc2cc(NC(=O)Nc3cccnc3)ccc21	none (no result: MRP1 act, MRP resist rev)
O=C(CCC1CCCC1)c1c(O)c2ccccc2oc1=O	hDAT+cocaine -3.2
CC12CCC(C(=O)N(CSC(=S)N/N=C\c3ccccc3)C1=O)C2(C)C (centres undefined)	MRP1 act 4.8
COC(=O)c1cc(COc2ccc3c(c2)oc(=O)c2ccccc23)c(C)o1	none
Cn1c(=O)c2c(nc(CN3CCN(c4ccccc4)CC3)n2Cc2ccccc2Cl)n(C)c1=O	none
Cc1cc(N2C(=O)C3CC=CCC3C2=O)no1 (centres undefined)	none
Clc1ccc(-n2cccc2/C=N/n2cnnc2)cc1	none
Cc1ccc(NC(=O)CC2SC(=O)N(c3ccccc3)C2=O)cc1 (centres undefined)	none
O=C(Nc1ccc2c(c1)OCCO2)c1cc2sccc2n1Cc1ccccc1	none
COC(=O)c1sccc1-c1ccc(C(=O)Nc2cccc(Cl)c2)o1	none (no result: MRP resist rev)
O=C(CC1C(=O)NC2CCCCC2N1C(=O)c1ccc(F)cc1)Nc1ccccc1 (centres undefined)	hDAT+cocaine 2.9
Cc1nnc2n(c1=O)N=C(c1ccc(Cl)cc1)CS2	none (no result: hDAT+cocaine, MRP resist rev)
COc1ccc(Cl)cc1C(=O)Nc1ccccc1N1CCN(C)CC1	hDAT+cocaine 3.5
Cc1ccc2[nH]c(O)c(N=NC(=O)CCc3ccccc3)c2c1Br	none (no result: hDAT+cocaine, MRP resist rev)
CCOc1ccc(NC(=S)NN2CCN(C)CC2)cc1	none (no result: hDAT+cocaine, MRP resist rev)
COc1ccc(C2=NN(C(=O)c3cccs3)C(c3ccc(OC)cc3)C2)cc1 (centres undefined)	MRP1 act 7.5 (no result: hDAT+cocaine, MRP resist rev)
Cc1ccc(/C=N/n2nnnc2N)cc1[N+](=O)[O-]	hDAT+cocaine -8.87 (no result: MRP resist rev)
C(=N\N1CCN(C2c3ccccc3-c3ccccc32)CC1)/c1ccncc1	none (no result: MRP resist rev)
Cc1ccc(-c2nc(Nc3ccccc3)n[nH]2)cc1	hDAT+cocaine -3
Cn1ccnc1SCC(=O)Nc1cc(S(=O)(=O)N2CCOCC2)ccc1Cl	none (no result: hDAT+cocaine, MRP resist rev)
O=C(N/N=C\c1ccc(-c2ccc([N+](=O)[O-])cc2)o1)C1COc2ccccc2O1 (centres undefined)	none (no result: hDAT+cocaine, MRP resist rev)
COc1cc(/C=N/N=C(/N)c2nonc2N)cc(Br)c1OCc1ccccc1C	none
O=C(CNC(=S)N(Cc1ccccc1)Cc1cccnc1)NC1CCCCC1	none (no result: hDAT+cocaine, MRP resist rev)
N#Cc1nc(COc2ccccc2)oc1N1CCOCC1	none
O=C(CCCOc1ccc(Cl)cc1Cl)N/N=C\C1CCCCC1	none (no result: MRP resist rev)
Nc1nnc(SCc2cccc(C(F)(F)F)c2)s1	hDAT+cocaine -2.69
CCC(=O)N1COC[C@@H]1Cc1ccccc1	none (no result: hDAT+cocaine, MRP resist rev)
N#Cc1nc(COc2ccccc2)oc1N1CCCCCC1	MRP1 act 6.3
O=C(Nc1cccnc1)Nc1ccc(F)c(Cl)c1	hDAT+cocaine -4.3
Cc1ccc(S(=O)(=O)NNC(=O)c2snnc2C)cc1	none
O=C(c1ccc(-c2cc3ccccc3oc2=O)cc1)N1CCN(c2ccc(Cl)cc2[N+](=O)[O-])CC1	none (no result: hDAT+cocaine, MRP resist rev)
Cc1oc2c(O)c(O)ccc2c(=O)c1-c1cnn(-c2ccccc2)c1	MRP1 act 4.9 (no result: MRP resist rev)
Clc1ccccc1Cn1nnc2c(NCC3CC3)ncnc21	none
Cc1ccc(NS(=O)(=O)c2ccc(NC(=O)C(C)Sc3ccc(Cl)cc3)cc2)c(C)c1 (centres undefined)	none (no result: hDAT+cocaine, MRP resist rev)
COC(C[C@H]1O[C@H]1[C@H](O)[C@@H](C)OCc1ccccc1)OC	none (no result: MRP1 act, MRP resist rev)
CCOC(=O)CC1C(=O)NCCN1C(=O)c1cccc(C(F)(F)F)c1 (centres undefined)	none
O=c1c2ccccc2nnn1CSc1nnc(COc2ccc(Cl)cc2)n1Cc1ccco1	none
Clc1ccc(OCc2nnc(SCCN3CCCCC3)n2Cc2ccco2)cc1	hDAT+cocaine 3.25
CN1CCN(c2ccccc2NC(=O)c2ccc(OCc3ccccc3)cc2)CC1	hDAT+cocaine 2.6 (no result: MRP resist rev)
O=C(NCCC1=CCCCC1)C(=O)NCc1ccccc1	none (no result: hDAT+cocaine, MRP resist rev)
Cc1cccc(S(=O)(=O)c2c(N)n(/N=C/c3cccnc3)c3nc4ccccc4nc23)c1	hDAT+cocaine 3.2
O=C(c1ccc2c(c1)OCO2)N1CCC2(CC1)Oc1ccc(Cl)cc1C(=O)C21CC(c2ccccc2)=NO1 (centres undefined)	none (no result: MRP1 act, MRP resist rev)
CCOC(=O)c1ccc(NC(=O)c2nc[nH]c2C(=O)N(C)Cc2ccccc2)cc1	none (no result: MRP1 act, MRP resist rev)
CCCCOc1cccc(NC(=O)CSc2nccn2C)c1	hDAT+cocaine 2.74
Cn1c(-c2ccc(F)cc2)cnc1NCc1cc2c(cc1[N+](=O)[O-])OCO2	none (no result: hDAT+cocaine, MRP resist rev)
Cc1cc(-c2cc(N)n(-c3ccccc3)n2)c(C)n1C1CCCC1	hDAT+cocaine 2.06
COc1ccc(C(=O)c2sc3nc(-c4ccccc4)ccc3c2N)cc1	none (no result: hDAT+cocaine, MRP resist rev)
Cn1nnc(C(O)CNCc2cccs2)n1 (centres undefined)	none
COc1cc(Cl)c(C)cc1NC(=O)CNC(=O)Cn1cnc2ccccc2c1=O	none (no result: MRP resist rev)
COC(=O)c1ccc(CSc2nnc(Nc3ccc(OC)cc3)s2)o1	none
Cc1cccc(NC(=O)CC2SC(=O)N(c3ccccc3)C2=O)c1 (centres undefined)	MRP1 act 8.9
Cc1[nH]c2ccccc2c1C(=O)C(=O)NCCC1=CCCCC1	MRP1 act 12.0 (no result: hDAT+cocaine, MRP resist rev)
COc1ccc(CCNC(=O)c2ccc(CN3CCC(Cc4ccccc4)CC3)cc2)cc1	none (no result: hDAT+cocaine, MRP resist rev)
Cc1cccc(N2CCN(C(=O)Cc3ccc(-n4c(=O)[nH]c5ccsc5c4=O)cc3)CC2C)c1 (centres undefined)	none (no result: hDAT+cocaine, MRP resist rev)
CCC1(CC)C(=O)C2=C3C1[C@H](C(=O)OC)CC(C(=O)OC)C[C@H]3[C@H]1C(=O)N(c3ccccc3)C(=O)[C@H]1[C@H]2C (some centres undefined)	none (no result: MRP1 act, MRP resist rev)
CCCC(=O)Nc1ccc(C(=O)Nc2nnc(COCC)s2)cc1	hDAT+cocaine -7.85
CN1CCN(C(=S)c2ccc(-c3cccc(Cl)c3Cl)o2)CC1	none (no result: hDAT+cocaine, MRP resist rev)
CCCN1CCC(=O)N([C@H](CSc2ccc(OC)cc2)Cc2ccccc2)CC1	hDAT+cocaine 2.5 (no result: MRP1 act, MRP resist rev)
CC1CCCN(S(=O)(=O)c2ccc(S(=O)(=O)NC(C)c3cccs3)cc2)C1 (centres undefined)	none (no result: MRP resist rev)
CCn1cc(C(=O)NCc2cccs2)c(=O)c2cc(S(=O)(=O)N3CCOCC3)ccc21	none (no result: MRP1 act, hDAT+cocaine)
O=C(NC(=S)NCc1ccccc1)c1ccccc1F	none (no result: MRP resist rev)
Cc1nn(CCC#N)c(NC(=O)c2ccc(Cl)cc2)c1P(=O)(Nc1ccc([N+](=O)[O-])cc1)N1CCOCC1 (centres undefined)	hDAT+cocaine -5.6
CCCC(=O)Nc1nn(CCC)c2nc3ccccc3cc12	hDAT+cocaine 2.1
C=CCN1C(c2ccc(OCC)cc2)=CS/C1=C(\C#N)c1nnc2n1CCCCC2	hDAT+cocaine 3.79!
COCc1cc(C)nc(OCC(=O)N/N=C/c2ccc(-c3cccc([N+](=O)[O-])c3)o2)c1C#N	none (no result: hDAT+cocaine, MRP resist rev)

Source: PubChem (several laboratories)
